Reference: the supplement of paper PMC10849652
About 8,800 targets were measured; listed, in parts, are those with a hit and a random draw of the rest. About 0.5% of all pairs of compound and target were hits. Unmarked numbers belong to inactive results.

Legend:
Test in all cases: log2 fold change, soluble protein after heating vs DMSO (PISA); higher = thermal stabilisation; K562 lysate, 10 uM; active = over 0.2 and 3.5 SD of the protein, either way, in both replicates (recomputed)
lapatinib = compound: CS(=O)(=O)CCNCc1ccc(-c2ccc3ncnc(Nc4ccc(OCc5cccc(F)c5)c(Cl)c4)c3c2)o1 [lapatinib]
Summary of the method: (§1)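 Soluble protein was defined as the supernatant remaining after 21,000xg for 90 min, following pooling of heated aliquots and adjustment to 0.5% NP-40 at 4°C. Before that, crude K562 extract at 1 mg/mL protein in PBS pH 7.4 with 1 mM MgCl2 was treated with 10 μM compound for 30 min and heated for 3 min across 48°C-58°C. Quantification used TMTpro 16plex LC-MS/MS with channel sums equalised, and values are log-two fold changes in thermal stability relative to solvent controls from duplicates.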

pictilisib = compound: CS(=O)(=O)N1CCN(Cc2cc3nc(-c4cccc5[nH]ncc45)nc(N4CCOCC4)c3s2)CC1 [pictilisib]
Summary of the method: as §1

crizotinib = compound: C[C@@H](Oc1cc(-c2cnn(C3CCNCC3)c2)cnc1N)c1c(Cl)ccc(F)c1Cl [crizotinib]
Summary of the method: as §1

[1] = compound: C[C@H](C1=CC=C(C=C1)C(=O)NC2=C3C=CNC3=NC=C2)N
Summary of the method: as §1

duvelisib = compound: C[C@H](Nc1ncnc2nc[nH]c12)c1cc2cccc(Cl)c2c(=O)n1-c1ccccc1 [duvelisib]
Summary of the method: as §1

gandotinib = compound: Cc1cc(Nc2cc(CN3CCOCC3)c3nc(C)c(Cc4ccc(Cl)cc4F)n3n2)n[nH]1 [gandotinib]
Summary of the method: as §1

tozasertib = compound: Cc1cc(Nc2cc(N3CCN(C)CC3)nc(Sc3ccc(NC(=O)C4CC4)cc3)n2)n[nH]1 [tozasertib]
Summary of the method: as §1

doramapimod = compound: Cc1ccc(-n2nc(C(C)(C)C)cc2NC(=O)Nc2ccc(OCCN3CCOCC3)c3ccccc23)cc1 [doramapimod]
Summary of the method: as §1

bafetinib = compound: Cc1ccc(NC(=O)c2ccc(CN3CC[C@H](N(C)C)C3)c(C(F)(F)F)c2)cc1Nc1nccc(-c2cncnc2)n1 [bafetinib]
Summary of the method: as §1

[2] = compound: Cc1cccc(CC(=O)N2CCc3c2ccc(-c2cn(C)c4ncnc(N)c24)c3F)n1
Summary of the method: as §1

nilotinib = compound: Cc1cn(-c2cc(NC(=O)c3ccc(C)c(Nc4nccc(-c5cccnc5)n4)c3)cc(C(F)(F)F)c2)cn1 [nilotinib]
Summary of the method: as §1

[3] = compound: Cc1nc(Nc2n[nH]c3c2CN(C(=O)N[C@H](CN(C)C)c2ccccc2)C3(C)C)c2sccc2n1
Summary of the method: as §1

dasatinib = compound: Cc1nc(Nc2ncc(C(=O)Nc3c(C)cccc3Cl)s2)cc(N2CCN(CCO)CC2)n1 [dasatinib]
Summary of the method: as §1

[4] = compound: Cc1ncc(-c2ccnc(Nc3ccc(S(C)(=O)=O)cc3)n2)n1C(C)C
Summary of the method: as §1

[5] = compound: Cn1cc(-c2ccc3c(c2)CCN3C(=O)Cc2cccc(C(F)(F)F)c2)c2c(N)ncnc21
Summary of the method: as §1

quisinostat = compound: Cn1cc(CNCC2CCN(c3ncc(C(=O)NO)cn3)CC2)c2ccccc21 [quisinostat]
Summary of the method: as §1

tipifarnib = compound: Cn1cncc1[C@@](N)(c1ccc(Cl)cc1)c1ccc2c(c1)c(-c1cccc(Cl)c1)cc(=O)n2C [tipifarnib]
Summary of the method: as §1

[6] = compound: NC(=O)Nc1cc(-c2cccc(F)c2)sc1C(=O)N[C@H]1CCCNC1
Summary of the method: as §1

[7] = compound: NC(=O)c1cnc(N[C@@H]2CCCC[C@@H]2N)nc1Nc1cccc(-n2nccn2)c1
Summary of the method: as §1

[8] = compound: NC1(c2ccc(-c3nc4ccn5c(=O)[nH]nc5c4cc3-c3ccccc3)cc2)CCC1
Summary of the method: as §1

Chain of UniProt Q13478 (Q13478 whole entry, looked up): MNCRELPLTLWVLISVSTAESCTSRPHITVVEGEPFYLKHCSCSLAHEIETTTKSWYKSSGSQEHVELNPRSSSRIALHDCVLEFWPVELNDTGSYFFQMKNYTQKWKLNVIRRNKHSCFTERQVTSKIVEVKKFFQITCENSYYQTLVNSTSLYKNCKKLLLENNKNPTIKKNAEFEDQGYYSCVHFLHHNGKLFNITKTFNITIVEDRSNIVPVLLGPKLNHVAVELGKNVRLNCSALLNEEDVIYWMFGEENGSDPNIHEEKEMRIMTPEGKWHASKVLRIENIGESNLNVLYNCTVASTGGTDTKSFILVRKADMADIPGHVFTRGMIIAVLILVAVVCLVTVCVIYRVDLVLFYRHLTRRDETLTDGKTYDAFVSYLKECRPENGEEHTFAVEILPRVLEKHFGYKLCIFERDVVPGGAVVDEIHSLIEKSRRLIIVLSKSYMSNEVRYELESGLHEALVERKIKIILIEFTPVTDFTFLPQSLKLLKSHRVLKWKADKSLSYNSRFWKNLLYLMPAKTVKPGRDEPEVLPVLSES
Chain of UniProt O15357 (O15357 whole entry, looked up): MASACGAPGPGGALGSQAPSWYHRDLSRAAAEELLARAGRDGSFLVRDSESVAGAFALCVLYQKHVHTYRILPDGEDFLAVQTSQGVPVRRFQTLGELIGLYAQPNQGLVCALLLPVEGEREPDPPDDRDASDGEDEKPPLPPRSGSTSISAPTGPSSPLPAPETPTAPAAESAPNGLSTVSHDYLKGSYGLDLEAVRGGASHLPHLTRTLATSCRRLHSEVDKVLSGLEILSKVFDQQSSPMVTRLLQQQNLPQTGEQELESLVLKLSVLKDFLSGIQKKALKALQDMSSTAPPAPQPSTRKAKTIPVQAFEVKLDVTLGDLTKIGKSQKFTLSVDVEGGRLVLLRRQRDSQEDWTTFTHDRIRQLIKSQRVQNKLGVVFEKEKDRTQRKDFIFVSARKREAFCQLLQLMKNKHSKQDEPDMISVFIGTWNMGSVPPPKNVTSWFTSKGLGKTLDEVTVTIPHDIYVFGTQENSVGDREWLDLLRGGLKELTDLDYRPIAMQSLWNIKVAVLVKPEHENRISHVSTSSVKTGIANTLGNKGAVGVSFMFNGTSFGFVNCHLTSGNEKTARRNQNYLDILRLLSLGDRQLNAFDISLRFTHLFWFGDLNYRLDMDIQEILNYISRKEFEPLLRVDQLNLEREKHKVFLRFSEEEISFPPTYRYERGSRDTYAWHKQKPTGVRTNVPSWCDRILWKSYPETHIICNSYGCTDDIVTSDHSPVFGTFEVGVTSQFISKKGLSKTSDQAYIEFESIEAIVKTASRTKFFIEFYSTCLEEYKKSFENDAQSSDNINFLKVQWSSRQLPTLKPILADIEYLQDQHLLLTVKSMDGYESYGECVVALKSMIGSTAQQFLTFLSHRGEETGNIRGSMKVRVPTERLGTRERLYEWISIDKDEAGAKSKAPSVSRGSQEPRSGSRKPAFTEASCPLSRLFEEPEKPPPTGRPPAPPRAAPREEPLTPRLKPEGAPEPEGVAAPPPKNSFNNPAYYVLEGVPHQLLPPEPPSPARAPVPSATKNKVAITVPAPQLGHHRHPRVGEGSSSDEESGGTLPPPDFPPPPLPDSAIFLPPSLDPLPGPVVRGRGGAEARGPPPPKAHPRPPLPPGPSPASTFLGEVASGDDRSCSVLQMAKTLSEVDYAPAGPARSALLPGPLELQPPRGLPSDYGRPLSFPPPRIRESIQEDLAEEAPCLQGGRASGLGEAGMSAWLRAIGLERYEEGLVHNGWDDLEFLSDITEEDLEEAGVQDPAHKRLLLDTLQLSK
Chain of UniProt Q9UBN7 (Q9UBN7 whole entry, looked up): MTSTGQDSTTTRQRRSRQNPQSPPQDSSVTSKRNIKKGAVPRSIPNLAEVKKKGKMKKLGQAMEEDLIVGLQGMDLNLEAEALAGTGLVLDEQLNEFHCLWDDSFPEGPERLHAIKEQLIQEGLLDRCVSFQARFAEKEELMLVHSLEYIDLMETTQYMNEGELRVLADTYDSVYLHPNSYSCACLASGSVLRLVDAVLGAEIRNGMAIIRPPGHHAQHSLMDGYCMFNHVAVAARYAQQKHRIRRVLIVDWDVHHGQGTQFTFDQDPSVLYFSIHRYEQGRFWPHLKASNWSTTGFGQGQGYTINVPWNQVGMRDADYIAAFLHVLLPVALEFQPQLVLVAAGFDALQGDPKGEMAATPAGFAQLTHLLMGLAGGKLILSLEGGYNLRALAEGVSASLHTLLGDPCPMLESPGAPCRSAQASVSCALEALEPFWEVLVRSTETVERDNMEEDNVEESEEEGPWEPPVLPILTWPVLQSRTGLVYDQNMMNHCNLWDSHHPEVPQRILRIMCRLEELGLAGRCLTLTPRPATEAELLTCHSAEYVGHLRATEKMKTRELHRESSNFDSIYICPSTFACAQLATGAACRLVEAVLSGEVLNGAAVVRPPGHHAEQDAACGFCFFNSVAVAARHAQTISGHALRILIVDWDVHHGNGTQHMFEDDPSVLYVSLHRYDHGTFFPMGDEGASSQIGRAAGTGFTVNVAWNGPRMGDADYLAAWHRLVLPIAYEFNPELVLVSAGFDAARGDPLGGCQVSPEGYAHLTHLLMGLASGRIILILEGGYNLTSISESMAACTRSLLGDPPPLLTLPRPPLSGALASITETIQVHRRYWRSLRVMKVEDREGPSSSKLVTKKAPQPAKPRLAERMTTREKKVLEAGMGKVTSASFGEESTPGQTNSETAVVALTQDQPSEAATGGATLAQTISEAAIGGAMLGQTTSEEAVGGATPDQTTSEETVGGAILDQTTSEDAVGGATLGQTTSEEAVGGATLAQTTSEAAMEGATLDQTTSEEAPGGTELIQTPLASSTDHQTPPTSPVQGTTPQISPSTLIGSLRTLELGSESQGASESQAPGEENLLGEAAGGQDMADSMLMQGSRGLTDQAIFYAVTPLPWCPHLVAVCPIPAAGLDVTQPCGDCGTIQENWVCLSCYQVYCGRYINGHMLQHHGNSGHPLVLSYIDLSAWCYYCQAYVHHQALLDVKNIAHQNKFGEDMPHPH
Chain of UniProt Q92759 (Q92759 whole entry, looked up): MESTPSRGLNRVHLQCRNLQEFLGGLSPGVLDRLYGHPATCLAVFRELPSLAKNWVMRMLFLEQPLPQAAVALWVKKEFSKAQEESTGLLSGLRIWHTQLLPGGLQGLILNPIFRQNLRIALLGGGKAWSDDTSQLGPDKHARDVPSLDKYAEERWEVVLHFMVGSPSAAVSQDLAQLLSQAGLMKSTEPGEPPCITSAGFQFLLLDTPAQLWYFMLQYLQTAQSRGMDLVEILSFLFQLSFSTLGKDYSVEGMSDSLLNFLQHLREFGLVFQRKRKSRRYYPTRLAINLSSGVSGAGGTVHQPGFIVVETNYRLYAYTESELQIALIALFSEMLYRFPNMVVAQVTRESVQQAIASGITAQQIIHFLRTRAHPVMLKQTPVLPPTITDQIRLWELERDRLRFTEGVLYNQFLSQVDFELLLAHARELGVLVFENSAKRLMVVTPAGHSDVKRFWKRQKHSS
Chain of UniProt Q9Y6M1 (Q9Y6M1 whole entry, looked up): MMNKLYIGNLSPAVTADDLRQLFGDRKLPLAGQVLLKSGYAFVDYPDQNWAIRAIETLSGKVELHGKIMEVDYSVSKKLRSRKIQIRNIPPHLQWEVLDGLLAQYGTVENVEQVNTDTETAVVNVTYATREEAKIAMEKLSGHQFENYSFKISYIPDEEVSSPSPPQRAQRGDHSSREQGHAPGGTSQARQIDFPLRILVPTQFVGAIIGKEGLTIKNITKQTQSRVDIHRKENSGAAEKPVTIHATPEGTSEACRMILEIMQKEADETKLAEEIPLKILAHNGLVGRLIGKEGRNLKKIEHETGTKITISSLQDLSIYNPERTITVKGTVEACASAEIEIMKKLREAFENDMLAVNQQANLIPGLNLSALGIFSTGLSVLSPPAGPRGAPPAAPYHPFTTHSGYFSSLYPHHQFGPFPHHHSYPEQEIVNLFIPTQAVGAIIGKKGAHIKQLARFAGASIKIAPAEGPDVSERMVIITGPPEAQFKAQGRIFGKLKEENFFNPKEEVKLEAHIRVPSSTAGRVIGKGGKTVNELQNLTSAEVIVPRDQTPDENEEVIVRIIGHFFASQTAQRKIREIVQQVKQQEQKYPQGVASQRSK
Chain of UniProt Q53GQ0 (Q53GQ0 whole entry, looked up): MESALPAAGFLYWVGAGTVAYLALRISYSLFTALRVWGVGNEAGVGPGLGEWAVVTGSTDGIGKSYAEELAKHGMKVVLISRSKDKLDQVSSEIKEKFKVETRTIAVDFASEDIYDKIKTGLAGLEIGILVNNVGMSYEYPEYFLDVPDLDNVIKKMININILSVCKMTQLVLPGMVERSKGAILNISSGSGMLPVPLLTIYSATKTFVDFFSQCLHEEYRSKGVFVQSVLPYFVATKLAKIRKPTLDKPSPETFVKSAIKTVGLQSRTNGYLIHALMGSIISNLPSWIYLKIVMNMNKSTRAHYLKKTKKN
Chain of UniProt P20839 (P20839 whole entry, looked up): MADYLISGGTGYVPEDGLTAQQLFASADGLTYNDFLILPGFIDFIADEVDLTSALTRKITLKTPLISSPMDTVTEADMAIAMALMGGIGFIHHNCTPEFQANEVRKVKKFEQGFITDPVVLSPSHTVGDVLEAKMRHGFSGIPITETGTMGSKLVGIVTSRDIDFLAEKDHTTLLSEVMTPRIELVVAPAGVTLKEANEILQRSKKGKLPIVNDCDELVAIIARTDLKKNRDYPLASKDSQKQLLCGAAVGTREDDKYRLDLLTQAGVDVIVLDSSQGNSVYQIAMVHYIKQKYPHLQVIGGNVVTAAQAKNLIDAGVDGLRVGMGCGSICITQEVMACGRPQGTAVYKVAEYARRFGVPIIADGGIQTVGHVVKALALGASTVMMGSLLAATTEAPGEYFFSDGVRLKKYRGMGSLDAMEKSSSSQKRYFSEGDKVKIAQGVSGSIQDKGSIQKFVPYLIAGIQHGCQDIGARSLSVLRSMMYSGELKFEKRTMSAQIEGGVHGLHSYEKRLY

Row | Target | log2 fold change (lapatinib) | log2 fold change (pictilisib) | log2 fold change (crizotinib) | log2 fold change [1] | log2 fold change (duvelisib) | log2 fold change (gandotinib) | log2 fold change (tozasertib) | log2 fold change (doramapimod) | log2 fold change (bafetinib) | log2 fold change [2] | log2 fold change (nilotinib) | log2 fold change [3] | log2 fold change (dasatinib) | log2 fold change [4] | log2 fold change [5] | log2 fold change (quisinostat) | log2 fold change (tipifarnib) | log2 fold change [6] | log2 fold change [7] | log2 fold change [8]
1 | IRAK1 (UniProt P51617) | 0.023 | -0.008 | 0.799 (active) | -0.111 | -0.169 | 0.26 | -0.116 | 0.172 | -0.036 | 0.168 | -0.036 | 0.011 | 0.051 | 0.112 | 0.131 | -0.145 | 0.016 | 0.373 (active) | 0.005 | -0.005
2 | GOLPH3 (UniProt Q9H4A6) | 0.007 | -0.013 | -0.123 | -0.049 | 0.005 | 0.034 | 0.025 | 0.031 | -0.073 | 0.045 | -0.008 | 0.008 | -0.071 | 0.044 | -0.013 | -0.065 | -0.039 | 0.012 | -0.023 | -0.02
3 | GLYR1 (UniProt Q49A26) | 0.053 | 0.045 | -0.058 | 0.019 | -0.079 | 0.045 | -0.044 | 0.11 | -0.042 | -0.04 | 0.082 | 0.02 | -0.053 | 0.053 | -0.048 | -0.119 | -0.12 | -0.049 | -0.012 | 0.023
4 | INPPL1 (UniProt O15357) | 0.023 | 0.006 | -0.047 | -0.05 | -0.004 | -0.065 | 0.029 | 0.01 | -0.05 | 0.03 | -0.007 | -0.001 | -0.031 | -0.02 | 0.035 | 0 | -0.026 | 0.032 | 0.028 | 0.003
5 | GLUD2 (UniProt P49448) | -0.009 | 0.144 | -0.097 | -0.004 | 0.001 | 0.099 | 0.03 | -0.028 | 0.049 | 0.024 | 0.053 | -0.067 | 0.013 | -0.003 | -0.017 | 0.039 | 0.047 | 0.015 | 0.012 | -0.004
6 | H4C1 (UniProt P62805) | -0.043 | -0.069 | 0.032 | 0.003 | -0.16 | 0 | -0.027 | 0.006 | 0.059 | -0.044 | 0.051 | -0.027 | -0.063 | -0.033 | 0.048 | 0.137 | 0 | -0.032 | 0.01 | 0.015
7 | HNRNPUL2 (UniProt Q1KMD3) | -0.037 | -0.028 | -0.033 | -0.002 | 0.012 | -0.005 | 0.009 | -0.008 | -0.009 | 0.043 | -0.037 | 0.02 | 0.002 | 0.009 | -0.005 | -0.046 | 0.008 | 0 | 0.004 | -0.008
8 | HDAC6 (UniProt Q9UBN7) | -0.019 | -0.085 | -0.039 | 0.014 | 0.065 | -0.017 | 0.002 | 0.012 | -0.069 | -0.01 | 0.078 | -0.016 | -0.06 | -0.034 | 0.042 | 0.031 | 0.024 | -0.01 | 0.034 | -0.027
9 | IL18R1 (UniProt Q13478) | -0.112 | 0.207 | -0.076 | -0.116 | -0.049 | 0.092 | 0.063 | -0.111 | -0.031 | 0.045 | 0.02 | 0.136 | 0.181 | -0.108 | 0.004 | 0.067 | 0.118 | 0.155 | -0.055 | 0.211
10 | HERC2 (UniProt O95714) | -0.001 | -0.007 | -0.055 | -0.041 | 0.023 | -0.007 | 0.022 | 0.058 | -0.15 | 0.153 | -0.077 | 0.017 | 0.032 | -0.034 | 0.118 | -0.061 | 0.007 | 0.028 | -0.047 | 0.085
11 | GTF2H4 (UniProt Q92759) | -0.026 | 0.027 | -0.025 | 0.061 | -0.01 | -0.14 | 0.031 | 0 | -0.039 | 0.038 | 0.006 | 0.021 | 0.003 | 0.019 | -0.011 | -0.029 | -0.008 | 0.07 | 0.04 | -0.08
12 | INF2 (UniProt Q27J81) | 0.024 | -0.019 | -0.043 | 0.002 | -0.051 | -0.001 | 0.04 | 0.049 | -0.068 | 0.128 | -0.08 | 0.055 | 0.032 | 0.034 | -0.013 | -0.051 | -0.079 | 0.023 | 0.005 | -0.035
13 | HSD17B12 (UniProt Q53GQ0) | 0.31 (active) | -0.034 | -0.025 | -0.158 | -0.08 | 0.41 (active) | 0.011 | 0.047 | -0.019 | 0.149 | -0.024 | -0.04 | 0.016 | 0.033 | 0.007 | 0.073 | -0.118 | 0.058 | 0.012 | -0.045
14 | ISY1 isoform 1 (UniProt Q9ULR0) | -0.033 | 0.011 | 0.01 | -0.022 | 0.019 | 0.078 | -0.035 | 0.016 | -0.013 | 0.016 | 0.012 | 0.026 | 0.002 | -0.024 | -0.082 | -0.036 | -0.018 | 0.014 | -0.012 | -0.01
15 | IGF2BP2 (UniProt Q9Y6M1) | -0.034 | -0.015 | 0.012 | -0.031 | 0 | 0.009 | -0.011 | 0.021 | -0.093 | 0.048 | -0.051 | 0.008 | -0.055 | -0.008 | 0.031 | 0.012 | 0.028 | 0.06 | 0.016 | 0.019
16 | IMPDH1 isoform 6 (UniProt P20839) | -0.001 | 0.01 | -0.021 | -0.061 | -0.013 | 0.046 | 0.014 | 0.033 | -0.037 | 0.064 | 0.008 | -0.034 | -0.033 | 0.015 | -0.006 | -0.121 | -0.017 | -0.007 | -0.008 | -0.012
